# Source: PubChem
# This is a sample that favours compounds with a hit; in the whole collection about 12% have one here.
# BAZ2B inh = qHTS Assay for Inhibitors of BAZ2B | Potency, µM (doses to about 114 µM), inactives show at the top dose activity change, negative = inhibition, usual class: inhibitors | Bromodomain adjacent to zinc finger domain protein 2B (Homo sapiens), Q9UIF8 | actives 4.4% (n = 360,000) | AlphaScreen BAZ2B-H3K14Ac peptide displacement | AID 504333, 2011; further: on the % scale 0 is the no-effect control and ±100 the full control effect; nearly all actives have a fitted effect of over 60% in size
#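 Multi-concentration screen (max 110 uM) measuring displacement of acetylated histone H3 peptide from BAZ2B by AlphaScreen, using 50 nM protein, 50 nM peptide and 10 ug/mL streptavidin donor plus Ni-chelate acceptor beads.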
# JMJD2A Tudor inh = qHTS Assay for Inhibitors of JMJD2A-Tudor Domain. AID 504339, 2011. Lysine-specific demethylase 4A (Homo sapiens), O75164. Potency, µM (series often up to 114 µM), for the others: top-dose activity change, negative = inhibition, hits mostly inhibitors. AlphaScreen JMJD2A-Tudor / H3K4me3 peptide binding. actives 4.4% (n = 390,000); further: on the % scale 0 is the no-effect control and ±100 the full control effect; nearly all actives have a fitted effect of over 50% in size
# HP1b binding inh = HTS for Inhibitors of HP1-beta Chromodomain Interactions with Methylated Histone Tails | Chromobox protein homolog 1 (Homo sapiens), P83916 | AlphaScreen HP1-beta / biotin-H3K9me3 peptide binding | Potency, µM (top dose mostly 114 µM), for inactives: at the top dose activity change, negative = inhibition, usual class: inhibitors | actives 0.56% (n = 390,000); further: nearly all actives have a fitted effect of over 70% in size
#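 AlphaScreen: HP1-beta (50 nM) preformed 30 min with biotin-H3(1-18)K9me3 peptide (50 nM) in PBS pH 7.4, 0.01% Tween-20. Compound added for 30 min at RT, then streptavidin donor/nickel chelate acceptor beads (10 ug/mL) for 30 min.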
# L3MBTL1 block = qHTS Assay for the Inhibitors of L3MBTL1 | Lethal(3)malignant brain tumor-like protein 1 (Homo sapiens), Q9Y468 | AlphaScreen L3MBTL1–H3K9me1 peptide binding | Potency, µM (series often up to 57.1 µM), without a hit: top-dose activity, negative = inhibition, hits mostly inhibitors | actives 0.66% (n = 230,000) | AID 485360, 2010; further: on the % scale 0 is the no-effect control and ±100 the full control effect; nearly all actives have a fitted effect of over 60% in size
# Target sequence (Q9Y468 whole entry, looked up): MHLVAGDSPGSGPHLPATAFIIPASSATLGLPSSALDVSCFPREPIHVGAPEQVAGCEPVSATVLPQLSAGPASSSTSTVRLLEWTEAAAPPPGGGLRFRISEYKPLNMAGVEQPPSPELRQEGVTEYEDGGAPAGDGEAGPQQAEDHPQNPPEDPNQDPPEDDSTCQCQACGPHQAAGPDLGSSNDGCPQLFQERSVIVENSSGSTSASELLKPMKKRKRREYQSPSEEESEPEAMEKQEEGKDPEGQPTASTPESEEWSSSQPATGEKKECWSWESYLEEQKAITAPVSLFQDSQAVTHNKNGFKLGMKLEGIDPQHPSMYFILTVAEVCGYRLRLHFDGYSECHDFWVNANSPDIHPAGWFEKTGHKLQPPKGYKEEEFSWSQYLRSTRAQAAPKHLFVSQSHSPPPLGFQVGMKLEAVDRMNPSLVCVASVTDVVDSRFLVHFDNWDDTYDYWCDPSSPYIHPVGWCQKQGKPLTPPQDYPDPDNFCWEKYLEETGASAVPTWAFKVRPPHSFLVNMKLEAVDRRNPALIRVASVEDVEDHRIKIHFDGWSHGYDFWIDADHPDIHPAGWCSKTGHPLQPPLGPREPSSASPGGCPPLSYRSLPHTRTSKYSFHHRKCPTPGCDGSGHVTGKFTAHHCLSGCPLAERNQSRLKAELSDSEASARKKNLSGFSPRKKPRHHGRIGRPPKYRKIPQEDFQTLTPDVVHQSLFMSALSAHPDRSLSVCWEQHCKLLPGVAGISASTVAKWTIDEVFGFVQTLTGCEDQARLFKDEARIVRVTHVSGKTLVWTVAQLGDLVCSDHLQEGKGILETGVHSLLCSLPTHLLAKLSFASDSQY
#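 AlphaScreen proximity signal between nickel-chelate acceptor and streptavidin donor beads (final 10 ug/mL) reports binding of 50 nM L3MBTL1 to 75 nM biotin-H3 K9me1 peptide; complex incubated with compounds 30 min at room temperature; cefsulodin titration as control.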
# Sfp inh = qHTS Assay for Inhibitors of Bacillus subtilis Sfp phosphopantetheinyl transferase (PPTase); 4'-phosphopantetheinyl transferase ffp (Bacillus subtilis), Q9F4F7; Biochemical Sfp PPTase activity, qHTS; Potency, µM, without a hit: largest response in the series, negative = inhibition, usual class: inhibitors; actives 3.5% (n = 310,000);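 further: the enzyme is Sfp with the accession as filed and its product quenches rhodamine fluorescence; 0% = enzyme reaction without inhibitor and -100% = no enzyme wells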
#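 Fluorescence-quenching assay: 15 nM Sfp-PPTase preincubated 15 min at room temperature with compound, then 5 uM rhodamine-CoA and 12.5 uM BHQ-2-labelled YbbR peptide added. Fluorescence (ex 525/em 598 nm) read at start and after 30 min; difference gives rate.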
# G9a inh = qHTS Assay for Inhibitors of Histone Lysine Methyltransferase G9a; actives 8.8% (n = 350,000); G9a H3K9 monomethylation, AlphaScreen, 2 h; Histone-lysine N-methyltransferase EHMT2 (Homo sapiens), Q96KQ7; Potency, µM (titrated, usually from 102 µM), inactives show top-dose activity, negative = inhibition, usual class: inhibitors; further: on the % scale 0 is the no-effect control and ±100 the full control effect; nearly all actives have a fitted effect of over 75% in size
#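 Step 1: enzyme (final 20 nM) with compound, 15 min RT. Step 2: substrate peptide 500 nM and SAM 20 uM, 2 h RT. Step 3: anti-H3K9me1 antibody and AlphaScreen beads, 10 min, then plate read.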
# Numbers without * were called inactive; ? = inconclusive; · = not tested or not shown; ! = not confirmed by another sample; [ ] = another dose, or the depositor's remark. The call rests on the fitted dose curve; in most records, active means well fitted curve in the direction sought with a large enough effect; inconclusive means small, poorly fitted or top-dose-only effect, or another doubt; inactive means no such curve, though single readings can be large; an effect the other way counts as inactive or inconclusive. Potency means the concentration at half of the fitted maximal effect.
SMILES,BAZ2B inh,JMJD2A Tudor inh,HP1b binding inh,L3MBTL1 block,Sfp inh,G9a inh
C#CCOCCOCCOCCNc1nc(N2CCN(C(=O)[C@H](Cc3cc4ccccc4[nH]3)n3cc(C(N)CC(C)C)nn3)CC2)nc(N2CCN(C(=O)[C@H](CCC(=O)O)n3cc(C(N)[C@H](C)CC)nn3)CC2)n1 (stereo partly drawn),45µM*,56µM*,13%,-6%,-2%,1%[12.7 µM]
CCN(CC)c1ccc(/C=c2\sc3nnc(-c4ccccc4Cl)n3c2=O)cc1,-26%,-12%,-1%,·,-1%,?
O=[N+]([O-])c1ccc(S(=O)(=O)NCC(c2cccnc2)N2CCc3ccccc3C2)cc1 (stereo not drawn),?,-25%,6%,-6%,·,50µM*
COC(=O)c1ccc(O)cc1,-1%,2%,24%,·,21%,21%
COCCOC(=O)C1=C(C)N=C2SCCC(=O)N2C1c1ccc(OCc2ccccc2)c(OC)c1 (stereo not drawn),-1%,-20%,15%,·,·,9%[59 µM]
CCc1nnc(NC(=O)c2nc(S(=O)(=O)Cc3cccc(C)c3)ncc2Cl)s1,?,2.8µM*,-15%[57 µM],·,56µM*,45µM*
COc1ccccc1Nc1nc(NCCO)c2ccccc2n1,-4%,·,·,3%,-2%,-37%
Cn1c(SCc2nc3ccccc3s2)nnc1-c1cccs1,4%,-33%,3%,-2%,56µM*,45µM*
Cc1ccc(-c2nn(CC(=O)NCC3CCCO3)c(=O)c3ccccc23)cc1 (stereo not drawn),9%,-12%,8%,-2%,4%,?
Cc1ccc(S(=O)(=O)NC(=O)c2ccc(F)cc2)c(C)c1,-1%,-27%,24%,·,17%,-4%
COc1ccc(CCNC(=O)c2ccc3c(c2)N(Cc2cccc(C)c2)C(=O)c2ccccc2S3(=O)=O)cc1OC,?,-24%,17%,·,·,-43%[59 µM]
N#Cc1c(NC(=O)c2cc(-n3cnnc3)ccc2Cl)sc2c1CCCC2,-26%,-32%,0%,3%,14%,11µM*
O=C(NCCCN1CCCC1=O)c1ccc2c(=O)n(Cc3ccco3)c(=S)[nH]c2c1,5%,?,-19%,-15%,35µM*,10µM*
Cc1ccc(/C=C/c2nc3sc(C(=O)O)c(C)c3c(=O)[nH]2)cc1[N+](=O)[O-],89µM*,?,-8%,·,79µM*,7.1µM*
CCCCCCCC(=O)Nc1ccc(C(=O)N/N=C/c2cccc([N+](=O)[O-])c2)cc1,-1%,-12%,22%,0%,4%,18%[59 µM]
O=C(O)c1cnn(-c2ccccc2)c1-c1ccncc1,?,-27%,4%,·,-6%,50µM*
CCNC(=S)NNc1ccccc1,?,?,-20%,8%,35µM*,·
CC(C)(C)c1ccc(/C=N/NC(=S)Nc2cccnc2)cc1,-36%,·,·,-7%,2%,?
COC(=O)c1sc(NC(=O)Cc2cccs2)nc1C,-3%,-9%,11%,11%,14%,28µM*
COc1ccccc1NC(=O)C1=C(C)Nc2nc(CCCO)nn2C1c1cccnc1 (stereo not drawn),-5%,3%,27%,0%,-10%,50µM*
Cc1nn(CC(=O)NCc2ccco2)c(=O)c2cc3ccccc3n12,-37%,5%,31%,·,·,1%[59 µM]
COC(=O)Cc1[nH]c(=S)[nH]c1C(=O)OC,-5%,3.2µM*,7%,2%,56µM*,·
COc1ccc(/C(O)=C2/C(=O)C(=O)N(CCN3CCOCC3)C2c2ccc(C)cc2)cc1 (stereo not drawn),-20%[57.1 µM],-22%,33%,0%,-1%,45µM*
Cc1ccc(/C=N/NC(=O)CSc2nnc(-c3ccc(Cl)cc3)n2-c2ccc(Cl)cc2)o1,3%,-10%,26%,-14%,?,-3%[59 µM]
N[C@H](C(=O)O)c1ccc(C(=O)O)cc1,·,·,·,·,45µM*!,34%[59 µM]
SMILES,BAZ2B inh,JMJD2A Tudor inh,HP1b binding inh,L3MBTL1 block,Sfp inh,G9a inh
CN1CCN(C2=Nc3c(Cl)cc(Cl)c4cccc2c34)CC1,28µM*,50µM*,?,·,-22%,?
Cc1nn(C)c(C)c1CN(C(=O)C1CCC(=O)N(C2CCCCCC2)C1)C(C)C (stereo not drawn),-5%,-5%,31%,·,20%,19%[0.0925 µM]
CN(CCCS(=O)(=O)[O-])c1ccc(/C=C/c2ccc3ccccc3[n+]2C)cc1,?,?,3%,·,-9%,32µM*
CCNC(=O)C1CCN(S(=O)(=O)c2ccc3c(c2)CCCN3C(C)=O)CC1,10%,1%,25%[57 µM],·,·,12%[59 µM]
Cc1cc(Br)cc2c1N(C)C(=O)C2(c1ccc(O)cc1)c1ccc(O)cc1,·,-32%,7%,·,·,·
CCc1ccc(-c2nc3ccc(Br)cc3c(C(=O)O)c2C)s1,3%,-4%,36%,·,-13%,-11%
COc1ccc(CNC(=O)C2CCCN(C(=O)c3cnn(-c4ccc(F)cc4)c3-n3cccc3)C2)cc1 (stereo not drawn),-14%,2%,28%,·,·,8%[59 µM]
CC(C)CC(=O)Nc1nc2c(s1)CC(C(C)(C)C)CC2 (stereo not drawn),-14%,-3%,21%,·,·,-21%[59 µM]
Cc1cc(C)cc(Nc2cc(=O)n(C3CCCCC3)c(=O)[nH]2)c1,-7%,-19%,-9%,-1%,-5%,7%[59 µM]
COc1ccccc1NC(=S)NCCc1c[nH]c2ccccc12,45µM*,?,8.9µM*,-14%,-2%,-7%[0.501 µM]
CSc1ccc(CN2CCc3c([nH]c4ccccc34)C2)cc1,?,3.2µM*,?,-2%,-17%,·
CC(=O)c1ccc(S(=O)(=O)NCC(=O)N2CCN(C/C=C/c3ccccc3)CC2)cc1,-4%,-27%,5%,0%,·,7.9µM*
Nc1ccc(C2=Nc3cccc4cccc(c34)N2)cc1,50µM*,-23%,25%,-12%,9%,?
CCOC(=O)c1ccc(N=c2sc(C(=O)OC)cc(=O)n2Cc2ccco2)cc1,?,?,3%,-9%,-19%,40µM*
CC1=NN(C(N)=S)C(=O)C1N=Nc1ccc(Cl)cc1 (stereo not drawn),-6%,?,?,4%,-5%,71µM*
Cn1c(C(=O)N2CCN(c3ncccn3)CC2)cc2c(=O)n(C)c3ccccc3c21,-3%,-2%,41%,·,40µM*,45µM*
COc1cc(NC(=S)N2CCC(C(N)=O)CC2)c(OC)cc1Cl,-19%,-19%,17%,0%,?,45µM*
